Laboratory results published in PubChem BioAssay.
Values joined by “and” are separate entries in the source; they are usually repeats but may differ in a detail not shown here. Identical values can stand only once. Active and inactive are the calls of the source.

Key:
[1] = test system: PRMT1 (protein arginine N-methyltransferase 1); test: small molecules binding arginine methyltransferase PRMT1 – biochemical, small-molecule microarray, 635 nm fluorescence, primary screen (AID 1088); conditions: higher = more signal;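 note: binding of Prmt1 protein to compounds spotted on small-molecule microarray slides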
[2] = growth effects on S. cerevisiae YJM789 – YJM789 clinical isolate, OD600, 24 h, basal, primary screen (AID 1089); conditions: higher = more signal, called active from +8 up or from −8 down;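 note: growth of clinical yeast isolate S. cerevisiae YJM 789 seeded 1000 cells per well; test concentration not given here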
[3] = S. pombe growth modifiers, basal conditions – strain 972, OD600, 24 h, no modulator, primary screen (AID 1090);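 note: basal condition with compound alone and no growth modifier present; test concentration not given here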; conditions: S. pombe 972 growth, higher = more signal, called active from +8 up or from −8 down
[4] = budding yeast growth modifiers under rapamycin – strain BY4716, OD600, 96 h, primary screen (AID 1091); note: test concentration not given here; conditions: S. cerevisiae BY4716 + rapamycin, higher = more signal, called active from +8 up or from −8 down
[5] = molecular target: Torsin-1A-interacting protein 2 (Homo sapiens) (UniProt Q8NFQ8); test: small molecules binding lysate-expressed LULL1 – cell lysate, human LULL1 lysate, 635/667 nm fluorescence, primary screen (AID 1092); conditions: small-molecule microarray, hLULL1 lysate binding, 635 nm fluorescence; higher = more signal;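 note: probe is lysate of COS7 cells overexpressing human LULL1; score merges per-feature 667 nm fluorescence with signal-to-noise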
[6] = optical density change of DRC41 E. coli – strain DRC41, OD650, 24 h, E. coli filamentation project, primary screen (AID 1093);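 note: MC1000 strain lacking acrAB efflux and sulA so SOS filamentation is blocked; test concentration not given here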; conditions: E. coli DRC41 growth, higher = more signal, called active from +8 up or from −8 down
[7] = probe aLefty2 binding to arrayed compounds – biochemical, biotinylated probe, 635/667 nm fluorescence, primary screen (AID 1094); conditions: small-molecule microarray, higher = more signal;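 note: score merges spot fluorescence near 667 nm with spot signal-to-noise ratio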
[8] = test system: Noggin (protein binding on small-molecule microarray); test: small molecules binding Noggin protein – biochemical, 635/667 nm fluorescence, primary screen (AID 1095); conditions: 635 nm fluorescence, higher = more signal;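 note: score merges 667 nm feature fluorescence with signal to noise over triplicate slides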
[9] = molecular target: Neurogenic locus notch homolog protein 3 (Homo sapiens) (UniProt Q9UM47); test: small molecules binding NOTCH3 protein – biochemical, 635/667 nm fluorescence, primary screen (AID 1096); conditions: small-molecule microarray, 635 nm fluorescence, higher = more signal
[10] = probe aEGFR binding to arrayed compounds – biochemical, biotinylated probe, 635/667 nm fluorescence, primary screen (AID 1097); conditions: small-molecule microarray, higher = more signal;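 note: probe is a biotinylated anti-EGFR antibody binding compounds printed on slides; score combines fluorescence near 667 nm and signal to noise of each spot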
[11] = test system: Plasmodium falciparum Sir2 (PF13_0152, Sir2A); test: Plasmodium falciparum Sir2A binding compounds – biochemical, small-molecule microarray, 635 nm fluorescence, primary screen (AID 1098); conditions: fluorescence 635 nm, higher = more signal;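 note: score merges spot fluorescence intensity with its signal-to-noise ratio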
[12] = probe aDKK1 binding to arrayed compounds – biochemical, biotinylated probe, 635/667 nm fluorescence, primary screen (AID 1099); conditions: small-molecule microarray, higher = more signal;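 note: score merges 667nm spot fluorescence with signal to noise across triplicate slides; reference of the scale not given here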
[13] = probe aCHRDL2 binding to arrayed compounds – biochemical, biotinylated probe, 635/667 nm fluorescence, primary screen (AID 1100); conditions: small-molecule microarray, higher = more signal
[14] = change in splice reporter luminescence, either direction, cell-based, HEK293, spliceosome inhibition project, primary screen (AID 1101); conditions: HEK293 splicing luciferase reporter, 24 h, higher = more signal, called active from +8 up or from −8 down;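 note: HEK293 cells carrying a splicing-competent luciferase reporter gene; test concentration not given here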
[15] = molecular target: Fibroblast growth factor 10 (Homo sapiens) (UniProt O15520); test: compounds binding fibroblast growth factor 10 – biochemical, small-molecule microarray, 635 nm fluorescence, primary screen (AID 1102); conditions: FGF10 binding, fluorescence 635 nm, higher = more signal
[16] = test system: glycogen synthase kinase-3 (GSK3A per assay name; protocol says GSK3B); test: compounds binding glycogen synthase kinase-3 – biochemical, small-molecule microarray, 635 nm fluorescence, GSK3A, primary screen (AID 1103); conditions: fluorescence 635 nm, higher = more signal; note: the record names both GSK3A and GSK3B
[17] = molecular target: Epidermal growth factor receptor (Homo sapiens) (UniProt P00533); test: compounds binding epidermal growth factor receptor – biochemical, small-molecule microarray, 635 nm fluorescence, primary screen (AID 1104); conditions: EGFR binding, higher = more signal;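 note: score merges 667 nm emission intensity with spot signal to noise over triplicate slides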
[18] = molecular target: Follistatin-related protein 3 (Homo sapiens) (UniProt O95633); test: compounds binding follistatin-related protein 3 – biochemical, small-molecule microarray, 635 nm fluorescence, primary screen (AID 1105); conditions: FSTL3 binding, higher = more signal;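 note: score merges emission near 667 nm and signal to noise per printed spot across three slides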
[19] = molecular target: Dickkopf-related protein 1 (Homo sapiens) (UniProt O94907); test: small molecules binding DKK1 protein – biochemical, small-molecule microarray, 635 nm fluorescence scan, primary screen (AID 1106); conditions: higher = more signal;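 note: score merges emission near 667 nm with signal to noise over three replicate slides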
[20] = test system: Inhibin beta A chain (activin A); test: small molecules binding activin A – biochemical, small-molecule microarray, 635 nm fluorescence scan, primary screen (AID 1107); conditions: INHBA, higher = more signal;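 note: mouse activin A protein probed at 4.33 µg/mL on printed slides; score merges bound-protein fluorescence near 667 nm with spot signal-to-noise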

Chain of Follistatin-related protein 3 (Homo sapiens) (O95633 whole entry, looked up): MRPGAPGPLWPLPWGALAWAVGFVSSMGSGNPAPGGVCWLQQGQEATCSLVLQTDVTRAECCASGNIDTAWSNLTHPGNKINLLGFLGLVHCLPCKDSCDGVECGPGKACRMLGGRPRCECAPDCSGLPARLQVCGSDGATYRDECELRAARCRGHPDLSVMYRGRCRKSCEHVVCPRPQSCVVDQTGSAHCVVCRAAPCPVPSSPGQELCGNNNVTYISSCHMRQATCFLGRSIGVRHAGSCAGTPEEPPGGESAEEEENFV
Chain of Fibroblast growth factor 10 (Homo sapiens) (O15520 whole entry, looked up): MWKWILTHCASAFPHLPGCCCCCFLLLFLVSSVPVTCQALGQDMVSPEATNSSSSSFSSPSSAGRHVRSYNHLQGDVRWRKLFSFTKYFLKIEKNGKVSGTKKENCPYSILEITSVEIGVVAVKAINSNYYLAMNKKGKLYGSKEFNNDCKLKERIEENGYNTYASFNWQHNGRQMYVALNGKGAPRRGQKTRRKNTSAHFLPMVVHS
Chain of Neurogenic locus notch homolog protein 3 (Homo sapiens) (Q9UM47 whole entry, looked up): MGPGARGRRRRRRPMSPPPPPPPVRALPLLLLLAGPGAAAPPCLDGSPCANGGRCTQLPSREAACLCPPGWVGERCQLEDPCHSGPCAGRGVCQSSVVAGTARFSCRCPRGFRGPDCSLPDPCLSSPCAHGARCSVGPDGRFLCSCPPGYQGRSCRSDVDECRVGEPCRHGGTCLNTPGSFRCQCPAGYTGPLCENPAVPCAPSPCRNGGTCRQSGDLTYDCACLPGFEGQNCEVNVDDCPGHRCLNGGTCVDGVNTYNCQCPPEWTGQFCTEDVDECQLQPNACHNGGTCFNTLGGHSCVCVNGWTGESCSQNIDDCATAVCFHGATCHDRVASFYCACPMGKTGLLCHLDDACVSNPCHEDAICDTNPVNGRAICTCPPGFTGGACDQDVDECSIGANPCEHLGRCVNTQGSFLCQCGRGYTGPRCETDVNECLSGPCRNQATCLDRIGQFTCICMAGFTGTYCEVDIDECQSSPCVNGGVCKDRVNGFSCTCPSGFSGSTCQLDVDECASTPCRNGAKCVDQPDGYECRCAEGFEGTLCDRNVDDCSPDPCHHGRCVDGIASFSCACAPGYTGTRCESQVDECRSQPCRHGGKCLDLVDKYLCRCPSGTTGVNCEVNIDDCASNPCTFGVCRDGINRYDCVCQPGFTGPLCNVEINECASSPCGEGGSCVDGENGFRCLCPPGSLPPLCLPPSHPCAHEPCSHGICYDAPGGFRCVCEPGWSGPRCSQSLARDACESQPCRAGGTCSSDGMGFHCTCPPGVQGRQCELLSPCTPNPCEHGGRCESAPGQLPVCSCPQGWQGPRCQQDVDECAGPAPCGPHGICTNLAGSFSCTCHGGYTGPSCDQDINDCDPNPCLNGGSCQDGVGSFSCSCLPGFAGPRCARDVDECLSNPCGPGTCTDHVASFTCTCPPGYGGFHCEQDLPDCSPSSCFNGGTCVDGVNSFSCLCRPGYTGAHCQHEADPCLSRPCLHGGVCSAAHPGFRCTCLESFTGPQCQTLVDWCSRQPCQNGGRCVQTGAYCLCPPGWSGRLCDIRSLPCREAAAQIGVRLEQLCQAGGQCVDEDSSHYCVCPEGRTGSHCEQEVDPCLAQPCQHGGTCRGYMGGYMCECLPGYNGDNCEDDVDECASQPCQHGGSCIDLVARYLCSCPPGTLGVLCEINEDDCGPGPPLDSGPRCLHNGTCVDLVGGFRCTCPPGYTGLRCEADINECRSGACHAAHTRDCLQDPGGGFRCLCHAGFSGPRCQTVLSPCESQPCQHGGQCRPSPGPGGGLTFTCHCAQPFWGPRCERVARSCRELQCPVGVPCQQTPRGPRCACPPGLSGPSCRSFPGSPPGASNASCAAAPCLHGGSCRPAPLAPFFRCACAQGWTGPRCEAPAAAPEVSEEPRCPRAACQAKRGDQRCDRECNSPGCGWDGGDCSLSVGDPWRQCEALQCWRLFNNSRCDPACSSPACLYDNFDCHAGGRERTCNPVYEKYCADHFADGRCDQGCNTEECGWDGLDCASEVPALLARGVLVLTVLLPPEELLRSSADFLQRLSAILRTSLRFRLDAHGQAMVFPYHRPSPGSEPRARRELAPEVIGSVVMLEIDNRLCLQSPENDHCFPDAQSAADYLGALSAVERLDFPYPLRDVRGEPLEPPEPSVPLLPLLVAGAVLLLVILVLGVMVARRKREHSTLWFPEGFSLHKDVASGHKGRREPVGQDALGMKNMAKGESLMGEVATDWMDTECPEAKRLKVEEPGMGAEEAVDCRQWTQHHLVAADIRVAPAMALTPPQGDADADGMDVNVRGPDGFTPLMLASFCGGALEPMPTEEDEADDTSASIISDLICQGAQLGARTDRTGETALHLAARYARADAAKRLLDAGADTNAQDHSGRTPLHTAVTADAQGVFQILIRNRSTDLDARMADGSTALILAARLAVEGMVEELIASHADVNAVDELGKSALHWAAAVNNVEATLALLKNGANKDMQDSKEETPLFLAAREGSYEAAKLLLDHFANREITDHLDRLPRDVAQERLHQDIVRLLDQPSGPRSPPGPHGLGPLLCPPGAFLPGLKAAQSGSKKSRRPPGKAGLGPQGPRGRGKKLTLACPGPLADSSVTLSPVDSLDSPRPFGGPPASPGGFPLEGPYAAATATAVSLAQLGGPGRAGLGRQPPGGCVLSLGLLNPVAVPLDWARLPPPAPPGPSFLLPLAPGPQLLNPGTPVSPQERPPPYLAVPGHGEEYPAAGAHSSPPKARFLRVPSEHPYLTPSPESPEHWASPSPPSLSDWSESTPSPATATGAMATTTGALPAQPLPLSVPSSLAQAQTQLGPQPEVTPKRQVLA
Chain of Torsin-1A-interacting protein 2 (Homo sapiens) (Q8NFQ8 whole entry, looked up): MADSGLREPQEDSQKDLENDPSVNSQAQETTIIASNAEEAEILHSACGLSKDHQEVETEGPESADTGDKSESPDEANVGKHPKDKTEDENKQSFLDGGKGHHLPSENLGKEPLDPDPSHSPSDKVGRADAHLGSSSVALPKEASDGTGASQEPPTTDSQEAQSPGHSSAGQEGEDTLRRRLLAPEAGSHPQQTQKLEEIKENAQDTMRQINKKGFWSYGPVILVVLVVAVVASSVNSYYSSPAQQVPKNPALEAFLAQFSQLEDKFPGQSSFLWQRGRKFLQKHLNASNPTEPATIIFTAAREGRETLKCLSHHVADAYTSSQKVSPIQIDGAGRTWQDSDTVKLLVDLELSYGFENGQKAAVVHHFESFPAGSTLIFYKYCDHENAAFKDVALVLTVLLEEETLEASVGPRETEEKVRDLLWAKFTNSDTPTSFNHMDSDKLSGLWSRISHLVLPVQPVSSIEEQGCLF
Chain of Epidermal growth factor receptor (Homo sapiens) (P00533 whole entry, looked up): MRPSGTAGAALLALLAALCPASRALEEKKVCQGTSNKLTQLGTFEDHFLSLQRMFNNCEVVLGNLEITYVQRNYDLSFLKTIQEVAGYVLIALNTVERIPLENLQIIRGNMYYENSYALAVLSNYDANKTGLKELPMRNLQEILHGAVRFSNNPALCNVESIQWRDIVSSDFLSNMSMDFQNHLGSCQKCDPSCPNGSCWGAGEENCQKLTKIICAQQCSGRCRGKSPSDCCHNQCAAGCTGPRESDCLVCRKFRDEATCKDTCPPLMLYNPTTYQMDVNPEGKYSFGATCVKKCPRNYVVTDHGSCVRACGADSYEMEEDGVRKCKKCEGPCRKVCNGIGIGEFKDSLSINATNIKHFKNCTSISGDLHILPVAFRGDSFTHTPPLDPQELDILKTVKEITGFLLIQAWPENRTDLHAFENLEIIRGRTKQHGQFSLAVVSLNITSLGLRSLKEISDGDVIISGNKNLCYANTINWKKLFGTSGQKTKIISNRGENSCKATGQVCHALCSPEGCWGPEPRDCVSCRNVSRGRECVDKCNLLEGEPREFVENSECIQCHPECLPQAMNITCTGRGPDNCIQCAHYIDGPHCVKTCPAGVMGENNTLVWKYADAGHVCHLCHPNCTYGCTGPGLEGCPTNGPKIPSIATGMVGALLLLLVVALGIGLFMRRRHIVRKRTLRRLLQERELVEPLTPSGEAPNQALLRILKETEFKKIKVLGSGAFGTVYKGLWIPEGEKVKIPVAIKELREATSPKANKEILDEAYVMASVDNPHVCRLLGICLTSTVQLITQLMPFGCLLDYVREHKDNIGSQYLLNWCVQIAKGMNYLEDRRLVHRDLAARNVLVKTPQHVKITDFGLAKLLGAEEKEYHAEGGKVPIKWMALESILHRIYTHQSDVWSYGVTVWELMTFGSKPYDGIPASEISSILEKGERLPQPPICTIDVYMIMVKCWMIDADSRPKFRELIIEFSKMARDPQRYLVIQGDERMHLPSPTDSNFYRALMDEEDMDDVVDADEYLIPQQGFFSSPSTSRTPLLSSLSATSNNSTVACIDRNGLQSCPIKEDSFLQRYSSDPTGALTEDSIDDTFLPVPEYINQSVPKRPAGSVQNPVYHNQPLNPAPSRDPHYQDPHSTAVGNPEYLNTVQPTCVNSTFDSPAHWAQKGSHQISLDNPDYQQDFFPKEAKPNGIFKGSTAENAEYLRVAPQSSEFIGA
Chain of Dickkopf-related protein 1 (Homo sapiens) (O94907 whole entry, looked up): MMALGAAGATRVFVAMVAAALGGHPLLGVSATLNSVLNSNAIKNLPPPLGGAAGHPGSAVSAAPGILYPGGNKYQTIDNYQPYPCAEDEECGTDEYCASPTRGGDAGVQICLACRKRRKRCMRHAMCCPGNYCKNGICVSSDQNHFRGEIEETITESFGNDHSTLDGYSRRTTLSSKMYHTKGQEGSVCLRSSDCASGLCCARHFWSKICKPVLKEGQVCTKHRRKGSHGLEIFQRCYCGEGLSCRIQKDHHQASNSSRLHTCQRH

SMILES	composite z-score [1]	z-score [2]	z-score [3]	z-score [4]	composite z-score [5]	z-score [6]	composite z-score [7]	composite z-score [8]	composite z-score [9]	composite z-score [10]	composite z-score [11]	composite z-score [12]	composite z-score [13]	z-score [14]	composite z-score [15]	composite z-score [16]	composite z-score [17]	composite z-score [18]	composite z-score [19]	composite z-score [20]
CC(C)CON=C1C[C@@H](O)[C@@H](O)[C@@H]2[C@@H]3C(=O)N(c4cccc(Oc5ccccc5)c4)C(=O)[C@@H]3CC[C@H]12	0.973	0.097 (inactive)	0.561 (inactive)	-0.54 (inactive)	0.897	1.04 (inactive)	-0.136	0.318	0.951	-0.0549	0.0512	-0.354	-0.712	-0.00485 (inactive)	0.357	0.278	0.338	0.571	0.661	-0.15
CCCC[C@@H]1CN2[C@H](c3ccc(Br)cc3)[C@@H](C)CC[C@H]2C(=O)O1	-0.214 and 0.499	-0.156 (inactive) and -0.142 (inactive)	-19.4 (active) and -17.4 (active)	-0.269 (inactive) and -0.224 (inactive)	-0.461 and -0.18	0.298 (inactive) and 0.24 (inactive)	-0.234 and -0.145	0.16 and 0.31	-0.391 and -0.433	-0.174 and -0.137	0.186 and 0.254	-0.385 and -0.192	-0.492 and -0.707	-0.475 (inactive) and 0.405 (inactive)	0.124 and 0.115	0.0093 and -0.0119	0.283 and 0.308	-0.427 and -0.351	0.407 and -0.117	0.574 and 0.485
CO[C@@H]1C=CCC(=O)N2CCC[C@H]2C(=O)OC[C@H](C)C(=O)OC[C@H]1C	0.59	0.741 (inactive)	-0.295 (inactive)	-0.606 (inactive)	-0.246	0.714 (inactive)	-0.0693	1.41	-0.13	0.163	0.517	-0.33	-0.966	-0.25 (inactive)	0.243	0.396	0.612	0.875	1.26	0.358
CCOC(=O)C[C@H]1[C@H](OC(=O)c2ccccc2-c2ccccc2)[C@@H](NC(=O)Cc2ccc(OC)cc2)c2cc(OCCCO)ccc2N1C(=O)c1ccc2ccccc2n1	-0.557 and 0.587	-0.321 (inactive) and -0.249 (inactive)	-0.0002 (inactive) and -0.478 (inactive)	-0.411 (inactive) and 0.456 (inactive)	0.347 and 0.379	2.43 (inactive) and 1.41 (inactive)	-0.0953 and 0.0397	0.248 and 0.329	0.0452 and 0.418	-0.0107 and 0.182	0.108 and 0.154	-0.114 and 0.575	0.0078 and 0.468	-0.472 (inactive) and -0.891 (inactive)	0.43 and 0.682	0.0554 and 0.185	0.219 and -0.108	0.0539 and 0.0407	0.404 and 0.209	0.773 and 0.105
CCCNC(=O)OC[C@H]1O[C@H](CCON=C(C)CCN2CCc3nc(-c4ccccc4)c(-c4ccccc4)cc3C2)C=C[C@@H]1Oc1ccc(OC)cc1	0.497	1.12 (inactive)	-0.724 (inactive)	-3.57 (inactive)	1.04	0.385 (inactive)	-0.0638	0.553	-0.105	0.0321	0.274	-0.128	-0.155	-0.0345 (inactive)	0.0705	-0.0859	0.0142	0.254	0.431	0.67
C=CCN(CCCCC)C(=O)C(c1cccs1)N(C(=O)/C=C\C(=O)O)c1ccc(CCO)cc1 (stereo not given)	0.275 and -0.0988	0.472 (inactive) and 0.0638 (inactive)	-0.265 (inactive) and 0.206 (inactive)	0.499 (inactive) and 0.494 (inactive)	1.64 and 0.636	0.295 (inactive) and -0.109 (inactive)	-0.254 and -0.0927	-1.9 and -1.27	-1.01 and -1.02	-0.309 and -0.313	0.274 and 0.158	-0.273 and -0.247	0.748 and 0.789	0.748 (inactive) and 0.709 (inactive)	-1.8 and -1.08	-1.01 and -0.785	-1.79 and -1.62	-1.87 and -1.55	-2.83 and -1.55	-2.66 and -1.26
